{"source": "PubChem BioAssay (Tox21)", "note": "Inconclusive results are not listed. Activity calls are given as the source filed them. The call rests on the fitted dose curve; in most records, active means well fitted activation curve with a large enough effect in the repeat runs; inconclusive means weak or mixed curves; inactive means flat fitted curve, though single readings scatter. On the % scale 0 is the no-effect control and ±100 the full control effect.", "data": [{"assay": "A CellTox Green Cytotoxicity Assay to monitor cytotoxicity in HepG2 cells - 16 hour (AID 1224876); further: nearly all actives have a fitted effect of over 45% in size", "conditions": "CellTox Green fluorescence; series mostly up to 76.8 µM; cytotoxicity increase: at the top concentration", "excerpt": "National Center for Advancing Translational Sciences [NCATS]\nNIH Chemical Genomics Center [NCGC]\nU.S. Environmental Protection Agency [EPA]\nNational Institutes of Environmental Health Sciences [NIEHS]\nNational Toxicology Program [NTP]\nCell-based models are critical for drug discovery. Determining the natural cytotoxic effects resulting from test compounds is an essential research activity. A CellTox Green Cytotoxicity Assay to monitor cytotoxicity in real time of continues cell culture during 40 hours of the compound treatment was used to screen Tox21 10K library compounds in HepG2 cells. CellTox Green Cytotoxicity Assay is a nonlytic, homogeneous, biofluorescent method to measure cytotoxicity in cell culture after experimental manipulation. The assay system uses a proprietary asymmetric cyanine dye that is excluded from viable cells but preferentially stains the dead cell's DNA. […] Viable cells produce no appreciable increases in fluorescence. Therefore, the fluorescence signal produced by the binding interaction with dead cell DNA is proportional to cytotoxicity.\nThe mixture of HepG2 cell suspension and reagents were dispensed at 600cells/6 ul/well in 1536-well tissue culture treated black solid bottom plates using a Multidrop dispenser. After the assay plates were incubated at a 37 C/5% CO2 incubator for 5 hours, 23 nL of compounds dissolved in DMSO, positive and negative controls was transferred to the assay plate by a pintool work station. The plates were incubated at 37 C for 40 hours. The fluorescence intensity were measured at 0h, 8h, 16h, 24h, 32h and 40h time points using ViewLux plate reader during compound treatment.", "values": [{"smiles": "Nc1ccc(C(=O)OCC(O)CO)cc1", "note": "(stereo not given)", "cytotoxicity increase": "-5.7% [at 35.3 µM] (inactive)"}, {"smiles": "CC(=O)N(CC(O)CO)c1c(I)c(C(=O)NCC(O)CO)c(I)c(C(=O)NCC(O)CO)c1I", "note": "(stereo not given)", "cytotoxicity increase": "-13.1% [at 35.3 µM] (inactive)"}, {"smiles": "O=c1cc(O)c(Cl)c[nH]1", "cytotoxicity increase": "0.981% [at 35.3 µM] (inactive)"}, {"smiles": "O=c1[nH]c(=O)c2ccccc2o1", "cytotoxicity increase": "-15% [at 35.3 µM] (inactive)"}, {"smiles": "COc1ccc(OC)c(NC(=O)CC(C)=O)c1", "cytotoxicity increase": "-5.76% (inactive)"}, {"smiles": "CCCCCCCCCCCCCC(=O)OC", "cytotoxicity increase": "-13.8% (inactive)"}, {"smiles": "CCOC(=O)C(=O)c1csc(NC=O)n1", "cytotoxicity increase": "-12.8% [at 35.3 µM] (inactive)"}, {"smiles": "COc1cc2c(Nc3ccc(Br)cc3F)ncnc2cc1OCC1CCN(C)CC1", "cytotoxicity increase": "0.752% [at 35.3 µM] (inactive)"}, {"smiles": "Cc1ccc(S(=O)(=O)NC(=O)NC2CCCCCCC2)cc1", "cytotoxicity increase": "-0.477% [at 35.3 µM] (inactive)"}, {"smiles": "Cc1ccccc1OCC1CO1", "note": "(stereo not given)", "cytotoxicity increase": "8.54% (inactive)"}, {"smiles": "C=CCOc1c(Br)cc(Br)cc1Br", "cytotoxicity increase": "7.94% (inactive)"}, {"smiles": "COc1cc(C=O)ccc1OC(=O)C(C)C", "cytotoxicity increase": "-3.58% (inactive)"}, {"smiles": "O=S1(=O)CCCC1", "cytotoxicity increase": "-5.55% (inactive)"}, {"smiles": "CC(C)(C)c1ccc(C=O)cc1", "cytotoxicity increase": "8.22% (inactive)"}, {"smiles": "CCCCOC(=O)[C@@H](C)Oc1ccc(Oc2ccc(C(F)(F)F)cn2)cc1", "cytotoxicity increase": "-2.87% (inactive)"}, {"smiles": "CC(C)(CO)[C@@H](O)C(=O)NCCCO", "cytotoxicity increase": "-5.84% [at 35.3 µM] (inactive)"}, {"smiles": "Oc1ccccc1Cc1ccccc1O", "cytotoxicity increase": "27.7% (inactive)"}, {"smiles": "NC(=O)NC(=O)Cc1ccccc1", "cytotoxicity increase": "-7.71% [at 35.3 µM] (inactive)"}, {"smiles": "O=CN1CCOCC1", "cytotoxicity increase": "-6.9% (inactive)"}, {"smiles": "SCCSCCS", "cytotoxicity increase": "-5.26% (inactive)"}, {"smiles": "COC(OC)C(C)c1ccccc1", "note": "(stereo not given)", "cytotoxicity increase": "-0.084% (inactive)"}, {"smiles": "O=C(O)c1c(Cl)ccc(Cl)c1Cl", "cytotoxicity increase": "1.61% (inactive)"}, {"smiles": "Cn1c(=O)c2c(ncn2CC2OCCO2)n(C)c1=O", "cytotoxicity increase": "4.19% [at 35.3 µM] (inactive)"}, {"smiles": "O=C(CN1CCN(Cc2ccc3c(c2)OCO3)CC1)N1c2ccccc2Sc2ccccc21", "cytotoxicity increase": "12% [at 35.3 µM] (inactive)"}, {"smiles": "COc1ccc(/C=N/NC(=O)c2ccncc2)cc1OC", "cytotoxicity increase": "-7.03% [at 35.3 µM] (inactive)"}, {"smiles": "C=C(C)C(=O)OC", "cytotoxicity increase": "6.52% (inactive)"}, {"smiles": "CCCCCCCCCCCCC", "cytotoxicity increase": "-4.56% (inactive)"}, {"smiles": "CC(=O)OC(C(=O)c1ccccc1)c1ccccc1", "note": "(stereo not given)", "cytotoxicity increase": "3.03% (inactive)"}, {"smiles": "CCc1nccnc1C", "cytotoxicity increase": "0.0254% (inactive)"}, {"smiles": "O=C(O)CCNC(=O)c1ccccc1", "cytotoxicity increase": "-1.83% [at 35.3 µM] (inactive)"}, {"smiles": "OC[C@@H](O)[C@H](O)[C@@H](O)[C@@H](O)CO", "cytotoxicity increase": "14.1% (inactive)"}, {"smiles": "CCCOC(=O)CCCCC(=O)OCCC", "cytotoxicity increase": "-0.67% (inactive)"}, {"smiles": "Cc1cccc(Nc2ccncc2S(=O)(=O)NC(=O)NC(C)C)c1", "cytotoxicity increase": "0.948% [at 35.3 µM] (inactive)"}, {"smiles": "CCC(C)N", "note": "(stereo not given)", "cytotoxicity increase": "-13.4% (inactive)"}, {"smiles": "C=CCOCC(CO)(COCC=C)COCC=C", "cytotoxicity increase": "-0.125% [at 35.3 µM] (inactive)"}, {"smiles": "Nc1cc(Cl)cc(S(=O)(=O)O)c1O", "cytotoxicity increase": "-3.11% (inactive)"}, {"smiles": "CC(=O)OCCCc1ccccc1", "cytotoxicity increase": "3.48% (inactive)"}, {"smiles": "NS(=O)(=O)c1ccc(Cl)c(S(N)(=O)=O)c1", "cytotoxicity increase": "-9.01% [at 35.3 µM] (inactive)"}, {"smiles": "CCC(=O)c1ccc(O)cc1", "cytotoxicity increase": "-1.24% [at 35.3 µM] (inactive)"}, {"smiles": "O=P(O)(O)OCC(O)CO", "note": "(stereo not given)", "cytotoxicity increase": "-13% [at 35.3 µM] (inactive)"}]}]}
